According to the supplement of paper PMC7366291:
± gives the standard deviation of the averaged measurements.

These compounds were tested on Danio rerio Tg(wt1b:EGFP) embryo, pronephros (assay: glomerular width (mean of left and right), fold change vs DMSO control; higher = wider glomerulus). Details: 25 µM; exposure: 24-48 hpf.
Procedure, shortened: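 Dechorionated Tg(wt1b:EGFP) zebrafish embryos were exposed to 25 μM compound in 0.5% DMSO, HEPES-buffered E3 with 0.003% PTU, from 24 to 48 hpf at 28.5°C. Pronephroi were imaged dorsally in agarose-filled 96-well plates (470 nm, 10 z-slices). On maximum projections, 16 reference points were set manually in Fiji and a macro computed distances and angles. Values more than 2 SD from the feature mean were excluded. Each feature is a fold change relative to the mean of same-day DMSO controls.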
Work on `Cc1ccc(NC(=O)c2ccc(CN3CCN(C)CC3)cc2)cc1Nc1nccc(-c2cccnc2)n1` [Imatinib] yielded a glomerular width of 0.9892 ± 0.0063.
Work on `CCCCCN(C)CCC(O)(P(=O)(O)O)P(=O)(O)O` [Ibandronate sodium] yielded a glomerular width of 1.06 ± 0.025.
In the case of `CC(=O)OCC(=O)[C@@]1(O)CC[C@H]2[C@@H]3CCC4=CC(=O)C=C[C@]4(C)[C@@]3(F)[C@@H](O)C[C@@]21C` [Isoflupredone acetate], the glomerular width is reported as 1.21 ± 0.017.
With `COc1ccc([C@@H]2CC(=O)c3c(O)cc(O[C@@H]4O[C@H](CO[C@@H]5O[C@@H](C)[C@H](O)[C@@H](O)[C@H]5O)[C@@H](O)[C@H](O)[C@H]4O)cc3O2)cc1O` [Hesperidin] the glomerular width was 0.938 ± 0.045.
In the case of `C[C@](N)(Cc1ccc(O)c(O)c1)C(=O)O` [Methyldopa (L,-)], the glomerular width is reported as 1.02 ± 0.081.
For `CCCc1nn(C)c2c(=O)[nH]c(-c3cc(S(=O)(=O)N4CCN(C)CC4)ccc3OCC)nc12` [Sildenafil], the glomerular width was 0.928 ± 0.045.
For `CCN1CCN(C(=O)N[C@@H](C(=O)N[C@@H]2C(=O)N3C(C(=O)O)=C(CSc4nnnn4C)CS[C@H]23)c2ccc(O)cc2)C(=O)C1=O` [Cefoperazone dihydrate], the glomerular width was 1.01 ± 0.086.
`CC(C)(C)NCC(O)c1ccc(O)c(CO)c1` (configuration not stated) [Salbutamol] gave a glomerular width of 1.05 ± 0.013.
`Nc1ccc(S(=O)(=O)Nc2ccnn2-c2ccccc2)cc1` [Sulfaphenazole] gave a glomerular width of 1.022 ± 0.0084.
For `Cc1cc2cc3c(C)cc(=O)oc3c(C)c2o1` [Trioxsalen], the glomerular width was 1.019 ± 0.01.
`CC(=O)CCCCn1c(=O)c2c(ncn2C)n(C)c1=O` [Pentoxifylline] was tested, and the glomerular width was 0.971 ± 0.032.
For `Cc1[nH]c(=O)c(C#N)cc1-c1ccncc1` [Milrinone], the glomerular width was 1.01 ± 0.047.
